# Data reported in the supplement of paper PMC3334620.
# In all, about 33,000 sequences were measured (“E-score (-0.5 to 0.5)”: median about -0.0059, highest 2% from about 0.26 on). Many of the other results were omitted from the sample, so the highest values are more common in it than they were.
# Target: T1, Cin5 (UniProt P40917)
# T1 sequence: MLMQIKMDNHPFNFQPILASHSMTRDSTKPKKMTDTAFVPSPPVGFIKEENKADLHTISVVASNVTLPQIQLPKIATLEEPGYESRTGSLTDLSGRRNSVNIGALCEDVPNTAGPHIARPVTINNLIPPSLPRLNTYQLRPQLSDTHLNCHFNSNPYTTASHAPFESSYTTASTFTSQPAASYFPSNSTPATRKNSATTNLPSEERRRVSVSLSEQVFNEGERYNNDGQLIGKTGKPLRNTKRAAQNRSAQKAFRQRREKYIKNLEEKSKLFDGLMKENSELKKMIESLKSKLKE
# Assay: PBM E-score (8-mer binding enrichment) (E-score (-0.5 to 0.5)); higher = stronger / more preferred TF binding
# Conditions: protein concentration: 100 nM; construct: GST-full length
# Experimental: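 Universal 'all 10-mer' protein binding microarrays (Agilent AMADID 015681) probed with GST-tagged S. cerevisiae TFs (full-length or DBD) made by in vitro transcription/translation (PURExpress), about 100-200 nM. Bound TF was detected with fluorescent anti-GST. Each ungapped 8-mer (which stands for itself and its reverse complement) is scored by the PBM enrichment score (E-score), a modified Wilcoxon-Mann-Whitney statistic from -0.5 to +0.5, computed with the Universal PBM Analysis Suite. Scale: above 0.35 generally sequence-specific binding.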
row,Sequence,PBM E-score
1,ATATTACC,0.317
2,AGCGGTAT,0.158
3,TATAGCCA,0.111
4,ATTATTGA,0.111
5,CAAATATC,0.282
6,AGACAGAT,0.277
7,AATGCATA,0.116
8,CACGGTGG,0.0279
9,ATGCCCTA,-0.0594
10,ATGCTTTC,0.155
11,AGTGAACT,0.035
12,AACTTTAT,0.123
13,GCATATTA,0.246
14,CAGAGTAA,-0.0253
15,ATGTATTG,0.304
16,ATTTTCCG,0.329
17,CTGTATTA,0.133
18,TAAAATTA,0.178
19,AAACATAT,0.269
20,GAAAGATA,0.31
21,CGGGTGTA,0.0316
22,CATCTCAG,0.268
23,CCGGTACA,-0.00292
24,CATCTCAC,0.0306
25,AGTTGAAT,0.259

row,Sequence,PBM E-score
1,AGGATTAT,-0.0477
2,ATCGTAAA,0.0952
3,CCCTCAGG,-0.164
4,CTATATAA,0.0999
5,GTTTATTA,0.215
6,AATTACAC,0.0804
7,CGGCATGA,0.123
8,GGACCAAC,-0.134
9,TGCCCTAA,-0.0446
10,AATATTAG,0.215
11,GCATAGCA,-0.0462
12,ATCGTAAC,0.0852
13,CAGGCAAC,-0.0103
14,ACAATCGA,0.0876
15,ATCCGGAA,0.227
16,GCACTGCA,-0.0484
17,GTAATAAA,0.2
18,GATCATAA,0.241
19,CGTCCTCC,-0.139
20,TGGCCTAA,-0.0968
21,CGGAACAC,0.177
22,ACTAATCA,0.264
23,CAAGCCTA,-0.16
24,CCATAAAC,-0.114
25,ATGACGTC,0.255

row,Sequence,PBM E-score
1,GTTAGTAA,0.111
2,CCATTACG,0.0601
3,AATGCAAC,0.0401
4,ATCCAGAG,0.161
5,TAAGCGAA,0.275
6,GAGTATAA,0.181
7,AAATCATA,0.198
8,AGGTTAGC,-0.199
9,ATCCCGCC,0.0426
10,AATTACAT,0.322
11,TGTATTAA,0.202
12,CATAAATG,-0.125
13,AGCTTATA,0.191
14,AAAGATAC,0.186
15,CAGACTGG,-0.108
16,GGAACCAC,-0.0344
17,CACGTAAC,0.0354
18,AAGATATG,0.268
19,CGCTTACG,0.379
20,ATTACACG,0.0848
21,AGTTACTC,0.0474
22,ATCCGGAT,0.259
23,ACTAATAA,0.221
24,CTTTTGAC,-0.0394
25,GAATCCGA,0.0296

row,Sequence,PBM E-score
1,ATTAACTC,0.17
2,AATAAATG,0.269
3,GGATGGCC,-0.296
4,CTTTAATA,0.122
5,ATATAAAG,0.137
6,GGGGAAAC,-0.0321
7,TAATGACA,0.237
8,AGTAAGCG,0.354
9,AGTAGCCG,0.0345
10,CTATATAC,0.313
11,AAAATCCT,-0.223
12,CTACGAAA,-0.0568
13,ACAGCTTA,0.195
14,GTAAGCAA,0.419
15,GATATTCA,0.0685
16,CGCATGAA,0.116
17,AAGCTTAA,0.164
18,ATTAAATA,0.274
19,ACCCCTCT,-0.17
20,ATTAATTA,0.259
21,AAATTAGG,0.102
22,TAATCATA,0.326
23,GTAGAATA,0.194
24,AGGACCTC,-0.0477
25,AGAGCCTG,-0.163

row,Sequence,PBM E-score
1,GTTAGCTA,0.0147
2,CATTATAA,0.0881
3,CCATGTAG,-0.00831
4,GATTTCGC,0.262
5,AAAAATTA,0.227
6,AATTCTCA,0.0439
7,ACGGAACA,0.2
8,AAATGATG,0.207
9,CACTGCAG,-0.0359
10,CCGTAATC,0.329
11,AGACATAT,0.0819
12,AGGAAAAG,0.0753
13,GCTAATCA,0.212
14,ATTATTTG,0.206
15,CCAAAATA,0.113
16,ACCGTTAT,-0.0275
17,ATGATATA,0.166
18,AACTTTTC,0.0286
19,ATCCCGCG,0.258
20,CACTATGG,-0.15
21,CTTAAGAA,0.0235
22,ATCCGCGG,0.271
23,TACATCCA,0.0256
24,ATGCTTGA,0.133
25,CATAAGCC,0.245

row,Sequence,PBM E-score
1,AATTAGTC,0.26
2,GCCAATTA,0.155
3,CGTTTCCA,0.0865
4,CGAATGAA,0.0154
5,ATTACCAA,0.27
6,TGAGGCCA,0.0508
7,CGCTTTTC,-0.0646
8,CTCGATTC,0.119
9,AAACCGCA,-0.142
10,CCATTGAG,0.00119
11,ATAAGCAC,0.175
12,ATGTATTA,0.233
13,AGAGTTAA,0.0368
14,AAGCAACA,0.162
15,ACAGACAC,-0.0499
16,CTCACGCC,-0.0928
17,AGCCAGTA,-0.0197
18,CCTGCGAG,-0.0365
19,ATAAGCCA,0.11
20,CTGATTTC,-0.00928
21,ACACGCCT,-0.127
22,ACGTATTA,0.298
23,CTTTATGC,-0.0141
24,CGGGCCTC,0.0182
25,AGCTTCCT,0.00798

row,Sequence,PBM E-score
1,GGTTACAA,0.0628
2,ATACGAAT,0.0148
3,CGCGCTGA,0.104
4,CACGTGGG,-0.172
5,ATACTACC,-0.0132
6,CGACGTCC,0.0493
7,TGACTCCA,-0.17
8,GCGCGGAA,0.192
9,AGTAAGGG,0.0482
10,AGAACTTC,-0.217
11,AATGGCAG,0.0479
12,CGTGTTGA,-0.0277
13,ATAACGAC,0.238
14,CAATATTA,0.275
15,ACTGCAAC,-0.0484
16,GTGACACA,0.096
17,AGGATATA,0.152
18,CTTGTTAC,-0.0236
19,CCCATCGC,0.0166
20,ACGCTTAC,0.269
21,ACATAAGC,0.437
22,AACGTAAG,0.274
23,ATCATTAA,0.221
24,CAATACAG,0.0431
